Screening results from PubChem.
In the library only some 16% were active in any assay of this set; here they are far more common.
TDP1 cell CPT – qHTS for Inhibitors of human tyrosyl-DNA phosphodiesterase 1 (TDP1): qHTS in cells in presence of CPT; chicken DT40 Tdp1-/-;hTDP1 cells + 20 nM CPT, ATP luminescence, 48 h; Potency, µM (top dose mostly 46.2 µM), actives largely listed as inhibitors; 420,000 tested, 12% active; note: nearly all actives have a fitted effect of over 55% in size
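Chicken DT40 Tdp1-/- cells stably complemented with human TDP1 were seeded at 400 cells/well in medium containing 20 nM camptothecin, exposed to pin-transferred compounds, and grown at 37 °C for at least 48 hr. Viability was read as ATP luminescence.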
DT40 TDP1 no CPT – qHTS for Inhibitors of human tyrosyl-DNA phosphodiesterase 1 (TDP1): qHTS in cells in absence of CPT. Potency, µM (highest dose often 46.2 µM), actives largely listed as inhibitors. AID 686978, 2013. DT40 Tdp1-/- hTDP1 cells, no CPT, ATP luminescence, 48 h. 420,000 tested, 15% active; note: nearly all actives have a fitted effect of over 55% in size
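Cells were dispensed at 400 per well, compounds added by pin tool, plates incubated ≥48 hr at 37 °C, then CellTiter-Glo added for 30 min at room temperature before luminescence reading. Line: DT40 Tdp1-/- complemented with hTDP1; camptothecin omitted.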
miR-21 act – qHTS Assay for Modulators of miRNAs and/orActivators of miR-21. HeLa miR-21 FLuc reporter, luciferase, 48 h. Potency, µM (highest dose often 38.3 µM), actives largely listed as activators. AID 2288, 2010. 340,000 tested, under 10 active;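 note: miR-21 action dims this reporter so a rising signal means less miR-21 action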
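HeLa cells stably expressing CMV-driven firefly luciferase with a downstream miR-21 binding sequence, endogenously expressing miR-21, were treated with titrations (up to about 40uM final) for 48 hours at 37 degree Celsius. Luciferase luminescence was read after lysis.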
TDP1 block – qHTS Assay for Inhibitors of Tyrosyl-DNA Phosphodiesterase (TDP1). Tyrosyl-DNA phosphodiesterase 1 (Homo sapiens), Q9NUW8. Potency, µM (doses to about 130 µM), usual class: inhibitors. 350,000 tested, 0.28% active. AID 485290, 2010. recombinant TDP1, AlphaScreen DNA substrate cleavage; note: nearly all actives have a fitted effect of over 40% in size
Target sequence (Q9NUW8 whole entry, looked up): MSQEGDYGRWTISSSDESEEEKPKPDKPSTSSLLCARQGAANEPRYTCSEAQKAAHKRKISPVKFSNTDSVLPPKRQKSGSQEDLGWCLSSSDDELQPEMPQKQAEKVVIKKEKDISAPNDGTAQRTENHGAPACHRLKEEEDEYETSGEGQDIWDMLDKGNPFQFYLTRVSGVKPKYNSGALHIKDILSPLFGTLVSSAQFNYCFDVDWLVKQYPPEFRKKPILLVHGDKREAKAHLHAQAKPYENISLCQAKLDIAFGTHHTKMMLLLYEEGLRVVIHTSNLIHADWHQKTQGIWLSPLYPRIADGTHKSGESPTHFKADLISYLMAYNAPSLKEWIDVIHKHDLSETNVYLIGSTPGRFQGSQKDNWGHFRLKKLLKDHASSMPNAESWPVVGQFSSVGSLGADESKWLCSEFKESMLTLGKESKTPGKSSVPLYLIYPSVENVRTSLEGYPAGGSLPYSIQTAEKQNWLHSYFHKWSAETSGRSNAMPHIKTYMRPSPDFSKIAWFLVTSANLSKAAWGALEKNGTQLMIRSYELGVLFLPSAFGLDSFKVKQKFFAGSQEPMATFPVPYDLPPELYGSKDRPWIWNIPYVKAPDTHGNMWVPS
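Enzyme-compound mixtures sat 15 min at room temperature, followed by a 5 min reaction with 15 nM final substrate and 10 min with AlphaScreen beads. Recombinant human Tdp1 was used at 1 nM final.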
uPA generation – qHTS for Inhibitors of Cell Surface uPA Generation; cell surface uPA generation assay, qHTS; Potency, µM (highest dose often 38.3 µM), hits mostly inhibitors; 330,000 tested, 0.31% active; active = well fitted inhibition curve with a large enough effect; inconclusive = small, poorly fitted or top-dose-only effect; inactive = no such curve, though single readings can be large or run the other way; tested in mouse RAW 264.7 cells; note: nearly all actives have a fitted effect of over 55% in size
Large screens that a line does not name were inactive; ! = not confirmed by another sample. Unless noted, calls come from the whole dose curve; as a rule, active = well fitted curve in the direction sought with a large enough effect; inconclusive = small, poorly fitted or top-dose-only effect, or another doubt; inactive = no such curve, though single readings can be large; an effect the other way counts as inactive or inconclusive.

COc1ccc(-[n+]2c(-c3ccccc3)cc(-c3ccc(C)cc3)cc2-c2ccccc2)cc1	TDP1 cell CPT 2.59µM, DT40 TDP1 no CPT 1.16µM, miR-21 act inconclusive (no result: TDP1 block)
C[n+]1c(-c2ccccc2)cc(CCCCc2cc(-c3ccccc3)[n+](C)c(-c3ccccc3)c2)cc1-c1ccccc1	TDP1 cell CPT 2.59µM, DT40 TDP1 no CPT 5.17µM, miR-21 act inconclusive
CCOC(=O)c1nc2ccccc2c(=O)n1-c1ccc(C)cc1C	TDP1 cell CPT 8.2µM, DT40 TDP1 no CPT 10.3µM
CC(=O)N1CCN(c2ccc(OC[C@@H]3CO[C@@](Cn4ccnc4)(c4ccc(Cl)cc4Cl)O3)cc2)CC1	TDP1 cell CPT 15.8µM, DT40 TDP1 no CPT 15.8µM (no result: miR-21 act, uPA generation)
CCCC1COC(Cn2cncn2)(c2ccc(Cl)cc2Cl)O1 (stereo unspecified)	TDP1 cell CPT inconclusive, DT40 TDP1 no CPT inconclusive
CC(=O)Nc1ccc(C=C2C(=O)NC(=O)NC2=O)cc1	none (no result: miR-21 act, TDP1 block)
c1ccc(-c2ccccc2)cc1	none (no result: TDP1 cell CPT, DT40 TDP1 no CPT, miR-21 act, uPA generation)
O=C(CCCc1nc(-c2ccc(Cl)cc2)no1)NCC1CCCO1 (stereo unspecified)	TDP1 cell CPT inconclusive, DT40 TDP1 no CPT 18.4µM (no result: TDP1 block)
Cc1ccc(Nc2nnc(SCC(=O)NCC3CCCO3)s2)cc1C (stereo unspecified)	TDP1 cell CPT inconclusive, uPA generation inconclusive (no result: miR-21 act)
COc1ccc(C(CNC(=O)Cc2ccc(Cl)c(Cl)c2)N(C)C)cc1 (stereo unspecified)	TDP1 cell CPT inconclusive, DT40 TDP1 no CPT inconclusive (no result: uPA generation)
Cc1c(C(=O)OCC(C)C)[nH]c2c1C(=O)CC(c1ccco1)C2 (stereo unspecified)	TDP1 cell CPT 0.82µM, DT40 TDP1 no CPT 0.82µM, uPA generation inconclusive
COCCCn1c(-c2ccc(OC)cc2)cc(C(=O)NC2CCCCCCC2)c1C	TDP1 cell CPT 20.6µM, DT40 TDP1 no CPT 14.6µM
O=c1cc(C2CCNCC2)[nH][nH]1	none
CCCOC(=O)c1ccc(-[n+]2c(-c3ccccc3)cc(-c3ccccc3)cc2-c2ccccc2)cc1	TDP1 cell CPT 1.16µM, DT40 TDP1 no CPT 1.16µM, uPA generation inconclusive (no result: miR-21 act)
Cc1ccc(-c2cc(-c3ccc(C)cc3)[n+](-c3ccc(C(=O)O)cc3)c(-c3ccc(C)cc3)c2)cc1	none (no result: miR-21 act)
CC(=NCCCn1ccnc1)c1c(O)n(C2CCCCC2)c(=O)[nH]c1=O	none
CNCCc1ccccc1	none (no result: TDP1 cell CPT, DT40 TDP1 no CPT, TDP1 block, uPA generation)
Brc1ccc(-[n+]2c(-c3ccccc3)cc(-c3ccccc3)cc2-c2ccccc2)cc1	TDP1 cell CPT 10.3µM, DT40 TDP1 no CPT 2.59µM, uPA generation inconclusive (no result: miR-21 act)
CC(C)N1CCN(Cc2cccc3c2OCO3)CC1CCO (stereo unspecified)	none
CCc1nnc(NC(=O)CSc2nccn2-c2cccc(C)c2C)s1	TDP1 cell CPT 16.4µM, DT40 TDP1 no CPT 8.2µM, uPA generation inconclusive
CCOC(=O)C1CCCN(C(=O)c2ccc3oc(Cc4ccccc4)nc3c2)C1 (stereo unspecified)	DT40 TDP1 no CPT inconclusive
CNCCC(Oc1ccc(C(F)(F)F)cc1)c1ccccc1 (stereo unspecified)	TDP1 cell CPT inconclusive, DT40 TDP1 no CPT 25.9µM
Cc1c(C(=O)NCc2ccc(Cl)c(Cl)c2)sc(=O)n1Cc1ccc(S(=O)(=O)N(C)C)cc1	TDP1 cell CPT 8.2µM, DT40 TDP1 no CPT 14.6µM (no result: miR-21 act, TDP1 block, uPA generation)
CCOc1ccc(NC(=O)Cn2cc(C(=O)c3ccccc3)c3ccccc32)cc1	DT40 TDP1 no CPT inconclusive (no result: uPA generation)
Cc1cscn1	DT40 TDP1 no CPT inconclusive (no result: miR-21 act)
C[C@]12CC[C@H](O)C[C@H]1CC[C@@H]1[C@@H]2CC[C@]2(C)[C@@H](c3ccc(=O)oc3)C[C@H]3O[C@]132	TDP1 cell CPT inconclusive, DT40 TDP1 no CPT 15µM (no result: miR-21 act, TDP1 block, uPA generation)
Clc1ccc(C2(Cn3cncn3)OCCO2)c(Cl)c1	none (no result: miR-21 act, uPA generation)
CC(=O)N1CCN(c2ccc(OC[C@H]3CO[C@](Cn4ccnc4)(c4ccc(Cl)cc4Cl)O3)cc2)CC1	TDP1 cell CPT 6.31µM!, DT40 TDP1 no CPT 6.31µM, miR-21 act inconclusive, uPA generation inconclusive
O=C(NC1CCCCC1)c1ccc(CSc2nc3ccncc3n2Cc2ccc(F)cc2)cc1	TDP1 cell CPT inconclusive, DT40 TDP1 no CPT inconclusive (no result: uPA generation)
Cc1ccc(-c2cc(-c3ccccc3)cc(-c3ccccc3)[n+]2-c2ccc(C(=O)O)cc2)cc1	none (no result: miR-21 act)
CCCCC[C@@H](/C=C/C1C(=O)C=C[C@H]1C/C=C\CCCC(=O)O)OC(C)=O (stereo partly specified)	TDP1 cell CPT 20.6µM, DT40 TDP1 no CPT 23.1µM, uPA generation inconclusive (no result: miR-21 act, TDP1 block)
COc1ccc(-c2cc(-c3ccccc3)[n+](C)c(-c3ccccc3)c2)cc1	TDP1 cell CPT 1.03µM, DT40 TDP1 no CPT 0.581µM, miR-21 act inconclusive
C[C@]12CC[C@H]3C(CCC4(O)CC(O)CC[C@]34C=O)C1=CC[C@H]2c1ccc(=O)oc1 (stereo partly specified)	miR-21 act inconclusive (no result: TDP1 block)
Cc1c(C(=O)OC2CCCCC2)[nH]c2c1C(=O)CC(c1ccccc1)C2 (stereo unspecified)	TDP1 cell CPT 4.61µM, DT40 TDP1 no CPT 2.06µM (no result: uPA generation)
CC(=O)O[C@H]1[C@H]2O[C@]23[C@@H]2CC[C@]4(O)C[C@@H](O)CC[C@]4(C)C2CC[C@]3(C)[C@H]1c1ccc(=O)oc1 (stereo partly specified)	TDP1 cell CPT 6.51µM, DT40 TDP1 no CPT 3.66µM (no result: miR-21 act)
COc1ccc(N)cc1	none (no result: TDP1 cell CPT, DT40 TDP1 no CPT, miR-21 act, uPA generation)
c1cnc(N2CC[C@@]3(CCCNC3)C2)nc1	TDP1 cell CPT inconclusive (no result: miR-21 act, TDP1 block, uPA generation)
